The full data set covers some 8,800 targets. This sample favours those with a hit. About 0.5% of all pairs of compound and target were hits.
What was measured:
Test in all cases: log2 fold change, soluble protein after heating vs DMSO (PISA); higher = thermal stabilisation; K562 lysate, 10 uM; active = over 0.2 and 3.5 SD of the protein, either way, in both replicates (recomputed)
[1] = compound: C#Cc1cccc(Nc2ncnc3cc(OCCOC)c(OCCOC)cc23)c1 [erlotinib]
Summary of the method: (§1)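 Values give the log-two fold change in thermal stability against solvent controls, from duplicates. Crude K562 extract at 1 mg/mL protein, made by dounce homogenisation in PBS pH 7.4 with 1 mM MgCl2, was treated with 10 μM compound for 30 min. After 3 min heating across 48°C-58°C, aliquots were pooled, adjusted to 0.5% NP-40 at 4°C and centrifuged at 21,000xg for 90 min. The supernatant was measured by TMTpro 16plex LC-MS/MS with channel sums equalised.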

[2] = compound: C/C(=N\NC(=O)C1=CC(=CC=C1)S(=O)(=O)N2CCOCC2)/C3=C(C=CC(=C3)Cl)O
Summary of the method: as §1

[3] = compound: C1=CC(=CC=C1C2=NC3=C(N2)C=C(C=C3)C(=O)N)OC4=CC=C(C=C4)Cl
Summary of the method: as §1

[4] = compound: C1=CC2=C(C=CC(=C2)/C=C\3/C(=O)NC(=NCC4=CC=CS4)S3)N=C1
Summary of the method: as §1

[5] = compound: C1=CC2=NC=CN=C2C=C1/C=C/3\C(=O)NC(=O)S3
Summary of the method: as §1

[6] = compound: C1=CC=C(C=C1)C2=NC(=C(N2)C3=CC=NC=C3)C4=CC(=C(C=C4)Cl)O
Summary of the method: as §1

[7] = compound: C1=CC=C2C(=C1)C3=NNC4=CC=CC(=C43)C2=O
Summary of the method: as §1

[8] = compound: C1CCN(C1)C(=O)NC2=CC=CC(=C2)NC3=NC=C(C(=N3)NCCC4=CN=CN4)Br
Summary of the method: as §1

[9] = compound: C1CN(CCC1(CC2=CC=C(C=C2)Cl)N)C3=NC=NC4=C3C=CN4
Summary of the method: as §1

[10] = compound: C1COCCN1CCN2C3=CC=CC=C3N=C2NC(=O)C4=CC(=CC=C4)[N+](=O)[O-] [IRAK-1-4 Inhibitor I]
Summary of the method: as §1

Measured: log2 fold change

SDHC (UniProt Q99643)
Sequence of UniProt Q99643 (Q99643 whole entry, looked up): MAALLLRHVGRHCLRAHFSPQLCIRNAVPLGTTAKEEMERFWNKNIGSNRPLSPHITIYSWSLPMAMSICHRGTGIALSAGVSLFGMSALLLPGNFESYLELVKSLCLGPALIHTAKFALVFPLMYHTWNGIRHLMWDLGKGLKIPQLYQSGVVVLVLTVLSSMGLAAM
inactive: [1] 0.013 | [2] 0.002 | [3] 0.001 | [4] 0 | [5] -0.048 | [6] -0.01 | [7] 0.02 | [8] -0.02 | [9] -0.067 | [10] 0.032

RNF213, A0A0A0MTC1
inactive: [1] 0.041 | [2] 0.004 | [3] 0 | [4] 0.042 | [5] 0.015 | [6] 0.021 | [7] -0.045 | [8] -0.005 | [9] 0.047 | [10] 0.025

SAR1B (UniProt Q9Y6B6)
Sequence of UniProt Q9Y6B6 (Q9Y6B6 whole entry, looked up): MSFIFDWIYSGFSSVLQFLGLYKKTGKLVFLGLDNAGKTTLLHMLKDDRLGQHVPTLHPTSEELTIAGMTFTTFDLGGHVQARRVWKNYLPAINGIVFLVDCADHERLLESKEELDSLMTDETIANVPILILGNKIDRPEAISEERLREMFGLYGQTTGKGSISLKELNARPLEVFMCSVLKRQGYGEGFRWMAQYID
inactive: [1] -0.143 | [2] 0.011 | [3] 0.042 | [4] -0.046 | [5] -0.065 | [6] -0.045 | [7] 0.029 | [8] -0.126 | [9] 0.025 | [10] 0.041

RAB21 (UniProt Q9UL25)
Sequence of UniProt Q9UL25 (Q9UL25 whole entry, looked up): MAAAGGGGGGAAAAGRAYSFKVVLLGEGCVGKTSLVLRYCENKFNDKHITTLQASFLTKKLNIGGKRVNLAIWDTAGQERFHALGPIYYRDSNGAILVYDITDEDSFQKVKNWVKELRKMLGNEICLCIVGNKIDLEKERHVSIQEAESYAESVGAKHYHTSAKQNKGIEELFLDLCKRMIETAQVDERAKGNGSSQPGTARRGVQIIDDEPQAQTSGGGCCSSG
inactive: [1] 0 | [2] -0.008 | [3] 0.015 | [4] 0.02 | [5] 0.02 | [6] -0.028 | [7] -0.034 | [8] 0.026 | [9] 0.012 | [10] 0.045

SCML2 (UniProt Q9UQR0)
inactive: [1] 0.021 | [2] 0.038 | [3] 0.019 | [4] 0.068 | [5] -0.046 | [6] 0 | [7] -0.028 | [8] -0.003 | [9] 0.043 | [10] -0.01

SCO2 (UniProt O43819)
Sequence of UniProt O43819 (O43819 whole entry, looked up): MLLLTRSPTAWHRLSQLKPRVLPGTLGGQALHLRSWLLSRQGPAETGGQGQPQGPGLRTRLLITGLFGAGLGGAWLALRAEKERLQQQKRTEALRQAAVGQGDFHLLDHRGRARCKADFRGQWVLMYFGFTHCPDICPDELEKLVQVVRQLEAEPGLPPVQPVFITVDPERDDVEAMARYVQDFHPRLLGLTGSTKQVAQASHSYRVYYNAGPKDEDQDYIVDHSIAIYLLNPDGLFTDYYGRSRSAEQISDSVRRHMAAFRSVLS
inactive: [1] 0.055 | [2] -0.09 | [3] 0.057 | [4] 0.023 | [5] -0.017 | [6] 0.085 | [7] 0.035 | [8] 0.014 | [9] 0.041 | [10] -0.015

SCO1 (UniProt O75880)
Sequence of UniProt O75880 (O75880 whole entry, looked up): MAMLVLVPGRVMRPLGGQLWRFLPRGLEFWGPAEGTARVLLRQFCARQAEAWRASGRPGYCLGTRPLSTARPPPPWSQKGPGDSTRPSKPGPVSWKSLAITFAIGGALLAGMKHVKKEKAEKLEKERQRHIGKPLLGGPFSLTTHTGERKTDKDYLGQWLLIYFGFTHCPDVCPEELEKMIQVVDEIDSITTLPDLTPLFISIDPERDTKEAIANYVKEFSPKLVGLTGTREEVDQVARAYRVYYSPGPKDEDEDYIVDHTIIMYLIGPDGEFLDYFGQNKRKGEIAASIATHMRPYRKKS
inactive: [1] 0.008 | [2] -0.06 | [3] 0.036 | [4] -0.014 | [5] 0.011 | [6] 0.012 | [7] -0.045 | [8] 0.033 | [9] 0.068 | [10] 0.006

RABGGTB (UniProt P53611)
Sequence of UniProt P53611 (P53611 whole entry, looked up): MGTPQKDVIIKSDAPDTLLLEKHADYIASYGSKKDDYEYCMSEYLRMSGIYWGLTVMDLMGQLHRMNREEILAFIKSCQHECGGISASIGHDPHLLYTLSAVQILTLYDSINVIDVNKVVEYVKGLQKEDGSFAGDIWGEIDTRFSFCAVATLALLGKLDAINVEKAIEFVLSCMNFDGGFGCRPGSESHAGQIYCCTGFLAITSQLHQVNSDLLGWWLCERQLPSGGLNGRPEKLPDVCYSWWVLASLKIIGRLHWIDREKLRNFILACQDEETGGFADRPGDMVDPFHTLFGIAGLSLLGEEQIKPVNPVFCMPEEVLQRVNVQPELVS
inactive: [1] 0.01 | [2] 0.026 | [3] -0.015 | [4] 0.021 | [5] 0.04 | [6] -0.023 | [7] -0.093 | [8] -0.029 | [9] 0.003 | [10] 0.03

REXO4 (UniProt Q9GZR2)
Sequence of UniProt Q9GZR2 (Q9GZR2 whole entry, looked up): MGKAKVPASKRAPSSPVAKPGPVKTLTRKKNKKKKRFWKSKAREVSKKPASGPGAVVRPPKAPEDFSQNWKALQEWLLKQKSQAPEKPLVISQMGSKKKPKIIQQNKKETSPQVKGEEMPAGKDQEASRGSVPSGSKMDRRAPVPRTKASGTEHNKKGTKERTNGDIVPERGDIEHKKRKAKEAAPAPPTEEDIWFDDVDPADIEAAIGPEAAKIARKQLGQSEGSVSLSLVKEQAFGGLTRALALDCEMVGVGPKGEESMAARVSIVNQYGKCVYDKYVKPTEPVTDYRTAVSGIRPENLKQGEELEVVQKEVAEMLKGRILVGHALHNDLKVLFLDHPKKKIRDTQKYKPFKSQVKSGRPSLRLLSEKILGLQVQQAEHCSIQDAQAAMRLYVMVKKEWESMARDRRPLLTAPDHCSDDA
inactive: [1] -0.041 | [2] -0.195 | [3] -0.041 | [4] -0.084 | [5] -0.052 | [6] 0.027 | [7] -0.033 | [8] -0.022 | [9] 0.003 | [10] -0.027

REEP6 (UniProt Q96HR9)
Sequence of UniProt Q96HR9 (Q96HR9 whole entry, looked up): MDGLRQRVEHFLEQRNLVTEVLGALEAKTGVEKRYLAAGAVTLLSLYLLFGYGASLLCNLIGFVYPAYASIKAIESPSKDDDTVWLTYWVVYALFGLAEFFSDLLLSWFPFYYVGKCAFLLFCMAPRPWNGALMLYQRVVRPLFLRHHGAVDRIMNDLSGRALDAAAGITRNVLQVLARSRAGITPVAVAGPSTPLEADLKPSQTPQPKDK
inactive: [1] -0.023 | [2] -0.026 | [3] 0.008 | [4] 0.077 | [5] -0.06 | [6] -0.029 | [7] -0.069 | [8] 0.021 | [9] -0.022 | [10] -0.05

RDH14 (UniProt Q9HBH5)
Sequence of UniProt Q9HBH5 (Q9HBH5 whole entry, looked up): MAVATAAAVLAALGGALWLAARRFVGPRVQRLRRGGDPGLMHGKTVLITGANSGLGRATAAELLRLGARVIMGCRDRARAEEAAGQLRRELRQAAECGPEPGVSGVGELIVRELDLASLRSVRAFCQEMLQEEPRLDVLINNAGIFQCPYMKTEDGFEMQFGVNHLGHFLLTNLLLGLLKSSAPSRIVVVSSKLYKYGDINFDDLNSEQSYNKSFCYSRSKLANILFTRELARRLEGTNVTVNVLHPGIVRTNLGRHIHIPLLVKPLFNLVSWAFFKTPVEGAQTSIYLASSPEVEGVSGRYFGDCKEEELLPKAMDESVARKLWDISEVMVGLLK
inactive: [1] -0.019 | [2] 0.021 | [3] -0.056 | [4] -0.049 | [5] 0.037 | [6] 0.021 | [7] 0.024 | [8] 0.036 | [9] -0.057 | [10] 0.018

RCC1 isoform 2 (UniProt P18754)
Sequence of UniProt P18754 (P18754 whole entry, looked up): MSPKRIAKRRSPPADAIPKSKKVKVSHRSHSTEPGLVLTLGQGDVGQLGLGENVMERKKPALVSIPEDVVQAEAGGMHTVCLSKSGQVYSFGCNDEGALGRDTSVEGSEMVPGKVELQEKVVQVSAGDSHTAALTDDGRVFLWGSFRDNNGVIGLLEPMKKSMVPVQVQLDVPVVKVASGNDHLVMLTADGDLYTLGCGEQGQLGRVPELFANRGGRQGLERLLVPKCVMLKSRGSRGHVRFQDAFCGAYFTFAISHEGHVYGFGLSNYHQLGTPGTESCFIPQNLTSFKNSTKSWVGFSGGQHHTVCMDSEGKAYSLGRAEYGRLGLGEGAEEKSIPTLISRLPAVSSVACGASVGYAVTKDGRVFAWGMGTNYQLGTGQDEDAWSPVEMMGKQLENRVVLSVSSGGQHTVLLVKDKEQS
inactive: [1] 0.016 | [2] 0.005 | [3] -0.033 | [4] 0 | [5] 0.017 | [6] 0.007 | [7] -0.024 | [8] -0.008 | [9] -0.043 | [10] -0.022

RABL3 (UniProt Q5HYI8)
Sequence of UniProt Q5HYI8 (Q5HYI8 whole entry, looked up): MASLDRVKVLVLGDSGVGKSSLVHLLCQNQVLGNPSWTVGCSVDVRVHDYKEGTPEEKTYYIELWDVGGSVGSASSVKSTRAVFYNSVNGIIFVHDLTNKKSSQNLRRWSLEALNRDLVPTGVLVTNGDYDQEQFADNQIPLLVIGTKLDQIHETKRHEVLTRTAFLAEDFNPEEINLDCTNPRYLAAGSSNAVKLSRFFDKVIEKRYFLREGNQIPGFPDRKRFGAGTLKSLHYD
inactive: [2] -0.019 | [3] -0.025 | [4] 0.011 | [5] 0.008 | [7] -0.041 | [8] 0.015 | [9] 0.017 | [10] 0.48
active: [1] 0.706 | [6] 0.96

RANBP6 (UniProt O60518)
Sequence of UniProt O60518 (O60518 whole entry, looked up): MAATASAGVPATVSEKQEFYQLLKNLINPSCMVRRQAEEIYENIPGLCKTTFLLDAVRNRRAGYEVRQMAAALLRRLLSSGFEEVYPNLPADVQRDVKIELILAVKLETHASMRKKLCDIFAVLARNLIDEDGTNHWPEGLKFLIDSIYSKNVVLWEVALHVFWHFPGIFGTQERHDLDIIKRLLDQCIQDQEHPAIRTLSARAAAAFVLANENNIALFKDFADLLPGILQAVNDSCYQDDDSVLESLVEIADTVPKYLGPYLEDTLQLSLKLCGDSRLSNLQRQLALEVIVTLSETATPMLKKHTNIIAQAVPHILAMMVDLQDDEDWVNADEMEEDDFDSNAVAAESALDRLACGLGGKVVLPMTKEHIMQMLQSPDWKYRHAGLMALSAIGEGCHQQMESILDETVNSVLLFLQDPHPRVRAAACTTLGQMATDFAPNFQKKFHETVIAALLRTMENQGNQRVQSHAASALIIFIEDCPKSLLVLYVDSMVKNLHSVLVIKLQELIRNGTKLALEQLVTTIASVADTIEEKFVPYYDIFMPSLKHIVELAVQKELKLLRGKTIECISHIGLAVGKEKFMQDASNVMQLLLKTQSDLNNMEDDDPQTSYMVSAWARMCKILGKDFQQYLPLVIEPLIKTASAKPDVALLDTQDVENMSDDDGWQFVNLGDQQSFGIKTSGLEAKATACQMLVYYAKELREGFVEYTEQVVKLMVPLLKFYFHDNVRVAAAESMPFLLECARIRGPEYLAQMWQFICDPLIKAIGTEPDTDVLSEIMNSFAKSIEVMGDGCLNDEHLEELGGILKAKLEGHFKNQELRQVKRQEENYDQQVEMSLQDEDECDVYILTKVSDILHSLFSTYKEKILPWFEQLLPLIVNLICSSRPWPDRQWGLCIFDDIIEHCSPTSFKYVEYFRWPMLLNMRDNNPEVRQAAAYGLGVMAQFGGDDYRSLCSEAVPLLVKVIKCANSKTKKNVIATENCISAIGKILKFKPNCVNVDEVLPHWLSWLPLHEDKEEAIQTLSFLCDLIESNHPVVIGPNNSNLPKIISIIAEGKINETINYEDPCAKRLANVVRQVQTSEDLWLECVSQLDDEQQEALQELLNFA
inactive: [1] 0.045 | [2] -0.043 | [3] -0.003 | [4] -0.034 | [5] 0.061 | [6] 0.027 | [7] 0.021 | [8] 0.044 | [9] -0.019 | [10] 0.04

RBM42 (UniProt Q9BTD8)
Sequence of UniProt Q9BTD8 (Q9BTD8 whole entry, looked up): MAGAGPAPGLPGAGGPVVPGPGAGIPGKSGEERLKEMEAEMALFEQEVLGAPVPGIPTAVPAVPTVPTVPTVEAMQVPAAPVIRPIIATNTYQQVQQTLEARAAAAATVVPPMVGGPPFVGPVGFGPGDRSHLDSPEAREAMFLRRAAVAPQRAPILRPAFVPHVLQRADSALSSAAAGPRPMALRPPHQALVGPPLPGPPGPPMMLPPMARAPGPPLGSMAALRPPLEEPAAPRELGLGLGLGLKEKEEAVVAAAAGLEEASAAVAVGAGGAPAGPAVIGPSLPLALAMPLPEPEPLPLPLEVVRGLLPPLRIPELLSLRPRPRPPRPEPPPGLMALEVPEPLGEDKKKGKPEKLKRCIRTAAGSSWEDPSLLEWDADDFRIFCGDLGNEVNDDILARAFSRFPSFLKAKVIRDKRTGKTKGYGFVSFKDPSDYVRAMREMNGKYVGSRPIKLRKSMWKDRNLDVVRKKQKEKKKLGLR
inactive: [1] -0.034 | [2] -0.161 | [3] 0.073 | [4] -0.062 | [5] -0.018 | [6] -0.009 | [7] -0.05 | [8] -0.017 | [9] -0.014 | [10] 0.049
